Screening data deposited in PubChem by National Center for Advancing Translational Sciences (NCATS).
The list is not random: actives were taken first. Their share in the collection is about 12%.
G9a block: qHTS Assay for Inhibitors of Histone Lysine Methyltransferase G9a; actives 8.8% (n = 350,000); AID 504332, 2011; Histone-lysine N-methyltransferase EHMT2 (Homo sapiens), Q96KQ7; G9a H3K9 monomethylation, AlphaScreen, 2 h; Potency, µM (top dose mostly 102 µM), usual class: inhibitors; also: nearly all actives have a fitted effect of over 75% in size
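Readings reflect AlphaScreen signal from monomethyl-H3K9 antibody detection. HMT at 20 nM; substrate b-H3K9 500 nM; cofactor SAM 20 uM; 2 h RT reaction; compounds tested as titrations in qHTS with 15 min preincubation.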
HP1b chromo inh: HTS for Inhibitors of HP1-beta Chromodomain Interactions with Methylated Histone Tails; Potency, µM (titrated, usually from 114 µM), hits mostly inhibitors; AlphaScreen HP1-beta / biotin-H3K9me3 peptide binding; AID 540317, 2011; Chromobox protein homolog 1 (Homo sapiens), P83916; actives 0.56% (n = 390,000); also: nearly all actives have a fitted effect of over 70% in size
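HP1-beta protein (50 nM final) preincubated 30 min at room temperature with biotinylated H3(1-18)K9me3 peptide (50 nM) in PBS pH 7.4, 0.01% Tween-20, then compound added for 30 min. AlphaScreen streptavidin donor/nickel chelate acceptor beads (10 ug/mL final), 30 min dark, luminescence read.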
BAZ2B inh: qHTS Assay for Inhibitors of BAZ2B | Bromodomain adjacent to zinc finger domain protein 2B (Homo sapiens), Q9UIF8 | actives 4.4% (n = 360,000) | AlphaScreen BAZ2B-H3K14Ac peptide displacement | Potency, µM (highest dose often 114 µM), hits mostly inhibitors; also: nearly all actives have a fitted effect of over 60% in size
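BAZ2B 50 nM plus b-H3(5-23)K14Ac 50 nM, PBS pH 7.4/0.01% Tween-20, 30 min RT; compound added (max 110 uM), 30 min RT; streptavidin donor/Ni-chelate acceptor beads 10 ug/mL final, 20 min dark; AlphaScreen read.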
L3MBTL1 block: qHTS Assay for the Inhibitors of L3MBTL1. AlphaScreen L3MBTL1–H3K9me1 peptide binding. actives 0.66% (n = 230,000). Potency, µM (titrated, usually from 57.1 µM), usual class: inhibitors. Lethal(3)malignant brain tumor-like protein 1 (Homo sapiens), Q9Y468. AID 485360, 2010; also: nearly all actives have a fitted effect of over 60% in size
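AlphaScreen proximity signal between nickel-chelate acceptor and streptavidin donor beads (final 10 ug/mL) reports binding of 50 nM L3MBTL1 to 75 nM biotin-H3 K9me1 peptide; complex incubated with compounds 30 min at room temperature; cefsulodin titration as control.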
JMJD2A Tudor: qHTS Assay for Inhibitors of JMJD2A-Tudor Domain; AlphaScreen JMJD2A-Tudor / H3K4me3 peptide binding; actives 4.4% (n = 390,000); AID 504339, 2011; Potency, µM (series often up to 114 µM), hits mostly inhibitors; also: nearly all actives have a fitted effect of over 50% in size
Target sequence (O75164 whole entry, looked up, the tested form may be a part): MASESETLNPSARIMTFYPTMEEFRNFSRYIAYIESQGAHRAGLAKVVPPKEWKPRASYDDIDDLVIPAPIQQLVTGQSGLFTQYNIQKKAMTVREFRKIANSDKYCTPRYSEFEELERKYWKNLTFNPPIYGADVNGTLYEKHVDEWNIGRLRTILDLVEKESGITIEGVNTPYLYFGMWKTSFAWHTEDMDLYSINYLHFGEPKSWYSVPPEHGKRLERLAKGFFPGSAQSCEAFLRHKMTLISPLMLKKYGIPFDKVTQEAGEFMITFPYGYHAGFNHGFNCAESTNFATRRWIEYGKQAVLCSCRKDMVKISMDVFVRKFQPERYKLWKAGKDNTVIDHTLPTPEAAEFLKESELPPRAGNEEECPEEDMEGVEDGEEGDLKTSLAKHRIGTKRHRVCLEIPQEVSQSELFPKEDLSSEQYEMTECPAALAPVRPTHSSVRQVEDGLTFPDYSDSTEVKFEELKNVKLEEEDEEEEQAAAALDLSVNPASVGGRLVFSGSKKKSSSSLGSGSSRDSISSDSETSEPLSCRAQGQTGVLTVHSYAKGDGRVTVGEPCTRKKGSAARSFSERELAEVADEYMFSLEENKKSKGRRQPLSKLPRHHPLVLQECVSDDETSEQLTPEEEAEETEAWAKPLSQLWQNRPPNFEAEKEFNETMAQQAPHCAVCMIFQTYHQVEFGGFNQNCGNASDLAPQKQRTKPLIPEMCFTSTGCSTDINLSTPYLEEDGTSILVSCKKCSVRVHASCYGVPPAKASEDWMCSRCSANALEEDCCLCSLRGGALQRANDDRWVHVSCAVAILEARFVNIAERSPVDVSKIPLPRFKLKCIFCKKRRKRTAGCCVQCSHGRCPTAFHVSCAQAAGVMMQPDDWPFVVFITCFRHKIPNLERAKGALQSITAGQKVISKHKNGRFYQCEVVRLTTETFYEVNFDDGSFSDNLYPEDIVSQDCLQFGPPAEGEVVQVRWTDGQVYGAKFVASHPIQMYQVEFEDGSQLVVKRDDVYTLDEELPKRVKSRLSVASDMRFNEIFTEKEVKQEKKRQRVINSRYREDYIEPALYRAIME
Sfp PPTase inh: qHTS Assay for Inhibitors of Bacillus subtilis Sfp phosphopantetheinyl transferase (PPTase) | 4'-phosphopantetheinyl transferase ffp (Bacillus subtilis), Q9F4F7 | Potency, µM, hits mostly inhibitors | Biochemical Sfp PPTase activity, qHTS | AID 1490, 2009 | actives 3.5% (n = 310,000);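 also: the enzyme is Sfp with the accession as filed and its product quenches rhodamine fluorescence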
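Fluorescence-quenching assay with 15 nM Sfp, 5 uM rhodamine-CoA and 12.5 uM BHQ-2-labelled ybbR peptide in pH 7.6 Hepes/MgCl2 buffer. Enzyme was pre-incubated with compound for 15 min at room temperature. Rate was taken from the 30-min fluorescence change (525/598 nm).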
Hits are given with their value; – = inactive; ? = inconclusive; · = no result given; [ ] = another dose, or the depositor's remark. Calls follow the shape of the dose curve; as a rule, active = well fitted curve in the direction sought with a large enough effect; inconclusive = small, poorly fitted or top-dose-only effect, or another doubt; inactive = no such curve, though single readings can be large; an effect the other way counts as inactive or inconclusive.

SMILES	G9a block	HP1b chromo inh	BAZ2B inh	L3MBTL1 block	JMJD2A Tudor	Sfp PPTase inh
C1CCN(CC2CCCCN2)CC1 (stereo unspecified)	·	–	·	·	?	·
Cn1c2c(c(=O)[nH]c1=O)C(c1cccc(O)c1)C1=C(N2)c2ccccc2C1=O (stereo unspecified)	32µM	–	?	–	–	–
O=C(Nc1ccc(N2CCOCC2)cc1)C1=NN(c2ccccc2)C(=O)CC1	45µM	–	–	–	–	·
CCC(C)Sc1cc(-c2nc3cc(C)ccn3c2NC2CCCCC2)ccc1OC (stereo unspecified)	·	–	·	–	50µM	·
Cc1csc(NC(=O)CSc2nc(C(C)C)nc3ccccc23)n1	–	–	–	·	–	–
CN1CCN(C(=O)C2CCCN(S(=O)(=O)c3ccccc3)C2)CC1 (stereo unspecified)	·	–	?	·	20µM	?
CN1CCc2c(c3ccccc3n2C)C1	–[12.7 µM]	–	–	–	–	–
CC1(C)CC(=O)C(C(C#Cc2ccccc2)C2=C(O)CC(C)(C)CC2=O)=C(O)C1	13µM	–	?	–	–	?
CC1=NN(c2ccccc2)C(=O)/C1=C/c1cccc(C)c1	50µM	–	?	·	–	–
O=C1c2ccccc2NC(c2cc(Cl)cc(Cl)c2O)N1Cc1cccnc1 (stereo unspecified)	79µM	–	?	·	–	–
O=C(/C=C/c1ccco1)OCn1nnc2ccccc2c1=O	35µM	–	56µM	?	–	–
CCCCN(CC(=O)NCc1ccc(F)cc1)C(=O)c1ccco1	–	–	?	–	–	–
Cc1cc(C)cc(N(CC(=O)N2CCN(Cc3ccccc3)CC2)S(=O)(=O)c2c(C)noc2C)c1	50µM	–	–	–	–	–
O=C(CSCCO)Nc1cccc2ccccc12	50µM	–	–	·	–	–
Cc1cccc(CN2C(=O)c3ccccc3Sc3ccc(C(=O)NC4CCCCC4)cc32)c1	–	–	–	·	–	·
Cc1cc(C)n2nc(C(=O)Nc3nnc(C4CC4)s3)nc2n1	?	–	–	–	8.9µM	50µM
Cc1cccc(Nc2nnc(SC/C(O)=C(\C#N)c3nc4ccccc4[nH]3)s2)c1	16µM	–	–	–	–	–
COc1ccc2[nH]c3c(c2c1)CCNC3C1CC=C(C)CC1 (stereo unspecified)	–	–	–	–	–	–
COc1cc(C(=O)NCC(c2ccc3c(c2)OCO3)N2CCN(C)CC2)cc(OC)c1OC (stereo unspecified)	–	–	–	·	–	·
CCOC(=O)c1ccc(N2C(=O)c3[nH]nc(-c4ccc(OC)cc4)c3C2c2cccc(O)c2)cc1 (stereo unspecified)	–	–	·	·	–	·
CCCCCC(=O)Cc1cc(O)cc(O)c1C(=O)Oc1cc(CC(=O)CCCCC)c(C(=O)O)c(OC)c1	·	·	·	·	·	–
CCC1(C)CC(=O)N(c2ccc(C(=O)O)c(O)c2)C1=O (stereo unspecified)	50µM	–	–	–	–	–
CCOC(=O)c1c(O)c2c([nH]c1=O)CCCC2	–[2.33 µM]	–	–	·	–	–
COc1ccc(OCC2c3cc(OC)c(OC)cc3CCN2C(=O)COc2ccc(Cl)cc2Cl)cc1 (stereo unspecified)	–	–	–	·	–	·
O=C(COc1ccc(F)c(Cl)c1)Nc1ccc(N2CCOCC2)cc1	·	–	·	–	–	·
SMILES	G9a block	HP1b chromo inh	BAZ2B inh	L3MBTL1 block	JMJD2A Tudor	Sfp PPTase inh
Cc1ccc(S(=O)(=O)/N=C2/C=C(Sc3ncn[nH]3)C(=O)c3ccccc32)c(C)c1	0.89µM	·	45µM	?	·	3.5µM
O=C(CCn1c(=O)oc2ccccc21)Nc1ccccc1	35µM	–	–	–	–	?
CCc1ccc(-c2nc(CS(=O)CC(=O)NCCCN3CCOCC3)c(C)o2)cc1 (stereo unspecified)	?	–	–	·	–	–
C=C1C[C@H](O)[C@@H]2[C@H](OC(=O)[C@H]2C)[C@H]2[C@H](C)[C@@H](O)C[C@@H]12	–[2.33 µM]	–	–	–	–	·
Cn1c(N=Nc2ccccc2)nc2ccccc21	?	?	50µM	?	?	?
O=S(=O)(c1cccc(C(F)(F)F)c1)N1CCN(c2nc(-c3ccccc3)nc3ccccc23)CC1	·	–	·	·	–	·
Cc1cccc(OC(=O)CSc2nnc(-c3cccs3)o2)c1C	?	–	–	·	–	·
COc1cc(OC)cc(-c2c(-c3cccs3)c3cc(-c4ccc5c(c4)OCCO5)ccc3n2C)c1	–[0.501 µM]	–	–	–	–	·
CCCCN1C2CCCC1CC(NC(=O)c1cccc(OC)c1)C2 (stereo unspecified)	?	–	–	–	–	–
COCCCn1c(=O)c2ccccc2n2c(=S)[nH]nc12	8.9µM	?	–	·	10µM	79µM
CN1CCN(S(=O)(=O)c2ccc(NC(=O)Cc3cccs3)cc2)CC1	–[12.7 µM]	–	–	·	–	–
CC1c2cc3c(cc2CCN1CC(=O)Nc1ccc(S(=O)(=O)N2CCCC2)cc1)OCCCO3 (stereo unspecified)	71µM	–	?	·	–	–
CC(C)(C)c1ccc(CNc2cc(N3CCOCC3)ccc2[N+](=O)[O-])cc1	25µM	?	?	–	?	–
CC(C)c1nc(=S)n(-c2ccccc2)[nH]1	10µM	–	–	–	6.31µM	–
C=C/C(=C\C)C[C@@H](CC(=O)N[C@@H](CCC(=O)O)CC(=O)O)NC(=O)[C@@H]1CNCC[C@H]1NC(=O)C[C@@H](NC(=O)C[C@H](Cc1ccccc1)NC(=O)[C@@H]1CCCC[C@H]1N)C(C)C	·	·	·	·	·	–
Cc1noc(NS(=O)(=O)c2ccc(NC(=O)CSc3nc4c(cc3C#N)CCCCC4)cc2)c1C	79µM	–	–	·	–	–
Cc1ccc2occ(CC(=O)N(Cc3ccc(Cl)cc3)Cc3ccco3)c2c1	–	–	–	·	–	·
O=C(CC1C(=O)NCCN1Cc1ccccc1)NCCN1CCCCC1=O (stereo unspecified)	·	–	–	·	–	–
C/C(=N\Nc1ccc([N+](=O)[O-])cc1)c1ccc(N)cc1	7.1µM	–	–	–	?	?
CCN(CC)C(=O)c1sc2c(c1C)c(=O)n(-c1ccc(Cl)c(Cl)c1)c(=O)n2Cc1cc(=O)n2c(C)cccc2n1	–	–	–	·	?	·
